{"source": "PubChem BioAssay (NCATS)", "key": {"[1]": {"target": "Nuclear receptor subfamily 1 group I member 2 (Homo sapiens) (UniProt O75469)", "sequence (O75469 whole entry, looked up)": "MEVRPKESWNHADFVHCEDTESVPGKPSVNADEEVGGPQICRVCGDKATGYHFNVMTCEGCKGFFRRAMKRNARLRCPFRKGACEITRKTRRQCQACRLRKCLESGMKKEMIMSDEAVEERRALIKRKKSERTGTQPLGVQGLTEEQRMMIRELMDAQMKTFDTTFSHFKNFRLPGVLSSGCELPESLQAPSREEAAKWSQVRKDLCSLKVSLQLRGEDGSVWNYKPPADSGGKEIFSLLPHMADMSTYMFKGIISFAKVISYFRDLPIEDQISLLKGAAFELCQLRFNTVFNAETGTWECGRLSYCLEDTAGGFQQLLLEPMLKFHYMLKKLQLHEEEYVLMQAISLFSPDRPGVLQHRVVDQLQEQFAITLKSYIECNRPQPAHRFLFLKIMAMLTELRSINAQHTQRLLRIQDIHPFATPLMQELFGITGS", "experiment": "Dual reporter qHTS for agonist of Pregnane X Receptor (hPXR) against the NCATS DSHEA and TCM libraries: Luminescence readout (AID 1920059)", "conditions": "hPXR dual reporter cells, luciferase luminescence agonist; series mostly up to 40 µM", "procedure,_shortened": "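hPXR-Luc HepG2 cells, 2000/well in 5% charcoal-stripped FBS medium, attached 5 h, then exposed 24 h at 37C to compounds. Viability by CellTiter-Fluor, then luciferase luminescence with ONE-Glo.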"}, "[2]": {"experiment": "Viability counterscreen for agonist of constitutive androstane receptor (CAR) against the NCATS DSHEA and TCM libraries (AID 1794838)", "conditions": "HepG2 cell viability counterscreen, CAR agonist assay, co-treated with 0.75 µM CAR antagonist; series mostly up to 40 µM", "procedure,_shortened": "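Viability by CellTiter-Fluor fluorescence, 405/540 nm, after 1 h at 37C. HepG2-CYP2B6-hCAR cells were exposed 24 h to test substances in presence of 0.75 uM PK11195 (final).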"}, "[3]": {"target": "Estrogen receptor (Homo sapiens) (UniProt P03372)", "sequence (P03372 whole entry, looked up)": "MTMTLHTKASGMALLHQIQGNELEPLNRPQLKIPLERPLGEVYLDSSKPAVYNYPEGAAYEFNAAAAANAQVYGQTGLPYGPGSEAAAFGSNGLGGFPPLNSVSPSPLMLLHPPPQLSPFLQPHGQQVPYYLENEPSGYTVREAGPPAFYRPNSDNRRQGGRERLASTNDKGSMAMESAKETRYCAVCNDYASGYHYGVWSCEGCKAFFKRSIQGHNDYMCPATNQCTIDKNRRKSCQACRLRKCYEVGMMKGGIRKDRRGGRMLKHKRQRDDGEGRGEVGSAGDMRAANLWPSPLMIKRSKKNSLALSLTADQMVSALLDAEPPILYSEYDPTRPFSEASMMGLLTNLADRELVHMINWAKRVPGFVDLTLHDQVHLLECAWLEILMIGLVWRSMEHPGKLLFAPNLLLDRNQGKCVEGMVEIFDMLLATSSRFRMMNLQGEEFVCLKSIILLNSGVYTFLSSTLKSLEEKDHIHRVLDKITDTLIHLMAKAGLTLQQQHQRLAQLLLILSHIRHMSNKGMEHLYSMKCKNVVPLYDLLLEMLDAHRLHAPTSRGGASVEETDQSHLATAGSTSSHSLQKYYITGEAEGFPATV", "experiment": "qHTS assay for small molecule antagonists of estrogen receptor alpha signaling (AID 588513; active = well fitted curve in the direction sought with a large enough effect in the signal ratio, with a control signal flat, not every such curve was filed as active; the % refers to the signal ratio)", "conditions": "ER-alpha-UAS-bla HEK293, beta-lactamase ratio, antagonist mode; series mostly up to 76.9 µM", "procedure,_shortened": "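Beta-lactamase reporter, antagonist mode, HEK 293 GripTite cells; 0.5nM E2 stimulus, 18 h, 37 C; CCF4 dye 2 h RT; fluorescence. IC50 and efficacy from Hill fits, normalized to E2 and DMSO.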"}, "[4]": {"target": "Peroxisome proliferator-activated receptor gamma (Homo sapiens) (UniProt P37231)", "sequence (P37231 whole entry, looked up)": "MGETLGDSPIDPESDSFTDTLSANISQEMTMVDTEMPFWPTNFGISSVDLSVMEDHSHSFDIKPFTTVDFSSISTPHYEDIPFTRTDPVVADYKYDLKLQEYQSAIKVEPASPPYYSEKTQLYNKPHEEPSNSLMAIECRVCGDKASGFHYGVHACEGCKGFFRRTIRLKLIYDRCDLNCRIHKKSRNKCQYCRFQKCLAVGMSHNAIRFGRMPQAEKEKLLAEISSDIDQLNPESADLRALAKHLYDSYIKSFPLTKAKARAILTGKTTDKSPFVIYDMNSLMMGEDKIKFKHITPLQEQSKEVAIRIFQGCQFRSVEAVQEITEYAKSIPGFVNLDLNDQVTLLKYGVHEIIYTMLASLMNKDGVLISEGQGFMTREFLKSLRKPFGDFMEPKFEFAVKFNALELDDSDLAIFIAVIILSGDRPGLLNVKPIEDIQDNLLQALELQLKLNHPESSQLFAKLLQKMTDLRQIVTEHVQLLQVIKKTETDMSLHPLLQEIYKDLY", "experiment": "qHTS assay for small molecule agonists of peroxisome proliferator-activated receptor gamma signaling (AID 588536; active = well fitted curve in the direction sought with a large enough effect in the signal ratio, with a control signal flat, not every such curve was filed as active; the % refers to the signal ratio)", "conditions": "HEK293 PPARg-UAS-bla, beta-lactamase ratio, 16 h, percent of rosiglitazone response, DMSO as zero; series mostly up to 76.7 µM", "procedure,_shortened": "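Cells were plated and held 6–6.5 h at 37 C, then compounds were added as a titration series. After a further 16 h, CCF4 dye was loaded for 2 h at room temperature and emission at 460/530 nm recorded.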"}, "[5]": {"experiment": "qHTS assay for small molecule antagonists of retinoid X receptor alpha signaling (AID 588546; active = well fitted inhibition curve with a large enough effect in the signal ratio, with a control signal flat, not every such curve was filed as active; the % refers to the signal ratio)", "conditions": "HEK293T RXRa-UAS-bla, beta-lactamase ratio, antagonist mode; measured here: W530 green channel, cytotoxicity proxy", "procedure,_shortened": "(§1)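 Beta-lactamase reporter inhibition, read as CCF4 fluorescence ratio (ex 405, em 460/530 nm) after 2 h at RT. HEK293T UAS-bla cells, 2500/well, were stimulated with 9-cis-RA at 500 or 100 nM final alongside test compound for 18 h at 37 C.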"}, "[6]": {"target": "Retinoic acid receptor RXR-alpha (Homo sapiens) (UniProt P19793)", "sequence (P19793 whole entry, looked up)": "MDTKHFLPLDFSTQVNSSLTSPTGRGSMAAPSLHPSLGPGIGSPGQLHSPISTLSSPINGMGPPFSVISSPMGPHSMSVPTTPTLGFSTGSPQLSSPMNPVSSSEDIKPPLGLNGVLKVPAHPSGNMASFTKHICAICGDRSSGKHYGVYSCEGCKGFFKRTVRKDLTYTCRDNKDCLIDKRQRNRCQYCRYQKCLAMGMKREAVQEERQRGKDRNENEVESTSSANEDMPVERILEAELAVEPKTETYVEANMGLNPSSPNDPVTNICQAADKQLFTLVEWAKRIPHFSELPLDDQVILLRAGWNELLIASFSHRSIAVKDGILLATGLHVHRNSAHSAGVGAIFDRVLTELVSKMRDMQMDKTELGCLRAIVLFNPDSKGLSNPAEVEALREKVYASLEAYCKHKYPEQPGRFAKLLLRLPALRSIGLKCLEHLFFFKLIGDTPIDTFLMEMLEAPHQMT", "experiment": "qHTS assay for small molecule antagonists of retinoid X receptor alpha signaling (AID 588546)", "conditions": "HEK293T RXRa-UAS-bla, beta-lactamase ratio, antagonist mode", "procedure,_shortened": "as §1"}, "[7]": {"experiment": "qHTS assay for small molecule activators of the p53 signaling pathway (AID 651743; active = well fitted activation curve with a large enough effect in the signal ratio, not every such curve was filed as active; the % refers to the signal ratio)", "conditions": "HCT-116 p53RE-bla, beta-lactamase FRET ratio, 16 h; activation: stronger effect = higher value", "procedure,_shortened": "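Reporter: beta-lactamase driven by p53 response elements, stably integrated in HCT-116 cells. Cells seeded at 4,000/well, 5 h preincubation, compound (DMSO) 16 h at 37 C; B/G FRET substrate 2 h RT; fluorescence intensity read.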"}, "[8]": {"experiment": "qHTS assay for environmental chemicals that activate the Aryl hydrocarbon Receptor (AhR) signaling pathway (AID 651777)", "conditions": "1A2-DRE human hepatoma cells, luciferase, 24 h; activation: stronger effect = higher value", "procedure,_shortened": "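Luminescence (One-Glo, 30 min, room temperature) reports AhR-driven luciferase in stably transfected human hepatoma cells bearing DRE and CYP1A2 promoter. Cells (1,200/well) were treated with compound for 24 hr at 37 C in qHTS format.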"}, "[9]": {"target": "Peroxisome proliferator-activated receptor alpha (Homo sapiens) (UniProt Q07869)", "sequence (Q07869 whole entry, looked up, the tested form may be a part)": "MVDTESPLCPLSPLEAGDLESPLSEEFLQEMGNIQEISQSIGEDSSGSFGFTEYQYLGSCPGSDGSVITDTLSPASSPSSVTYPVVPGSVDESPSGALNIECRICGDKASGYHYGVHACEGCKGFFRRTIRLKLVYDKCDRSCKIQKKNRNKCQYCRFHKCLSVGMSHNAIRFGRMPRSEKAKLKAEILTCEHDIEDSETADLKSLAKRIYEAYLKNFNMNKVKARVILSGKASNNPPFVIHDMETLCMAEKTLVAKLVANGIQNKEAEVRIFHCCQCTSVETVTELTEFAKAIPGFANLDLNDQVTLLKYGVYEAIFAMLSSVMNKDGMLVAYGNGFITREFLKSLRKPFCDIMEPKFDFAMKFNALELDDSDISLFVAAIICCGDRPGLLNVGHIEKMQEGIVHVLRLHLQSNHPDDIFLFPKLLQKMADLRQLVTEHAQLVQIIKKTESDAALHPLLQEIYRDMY", "experiment": "qHTS assay for small molecule agonists of the peroxisome proliferator-activated receptor alpha (PPARalpha) signaling pathway (AID 651778)", "conditions": "PathHunter PPARalpha complementation, chemiluminescence, 6 h; max response: stronger effect = higher value", "procedure,_shortened": "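Enzyme-fragment complementation assay in which ligand-bound PPARalpha translocates and forms an active enzyme that generates chemiluminescence. Cells were plated overnight, exposed to compound for 6 hr at 37 C, and then given detection reagent for 60 min at room temperature.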"}, "[10]": {"experiment": "qHTS assay for cell viability of HEK293 cells (AID 743288)", "conditions": "ATP luminescence (CellTiter-Glo), 18 h; max response: stronger effect = lower value", "procedure,_shortened": "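ATP luminescence (CellTiter-Glo) reports metabolically competent cell number after parental HEK293 cells, 2,000/well, were treated with DMSO-dissolved compounds for 18 h at 37 C; reagent incubation 30 min, room temperature.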"}, "[11]": {"target": "Cytochrome P450 3A4 (Homo sapiens) (UniProt P08684)", "sequence (P08684 whole entry, looked up)": "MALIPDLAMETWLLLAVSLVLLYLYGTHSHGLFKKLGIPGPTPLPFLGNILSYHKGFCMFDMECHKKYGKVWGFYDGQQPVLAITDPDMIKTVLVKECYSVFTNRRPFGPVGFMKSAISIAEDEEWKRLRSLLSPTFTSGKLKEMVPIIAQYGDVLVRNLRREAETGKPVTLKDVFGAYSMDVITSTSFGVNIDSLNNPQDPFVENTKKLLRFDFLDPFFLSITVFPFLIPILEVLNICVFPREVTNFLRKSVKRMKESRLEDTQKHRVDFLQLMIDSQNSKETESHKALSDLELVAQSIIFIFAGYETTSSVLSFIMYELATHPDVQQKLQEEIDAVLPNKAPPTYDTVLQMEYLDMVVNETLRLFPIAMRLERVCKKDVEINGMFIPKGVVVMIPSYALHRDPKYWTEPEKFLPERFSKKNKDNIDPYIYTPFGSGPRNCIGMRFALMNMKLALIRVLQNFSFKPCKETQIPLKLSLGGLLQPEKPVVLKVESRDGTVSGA", "experiment": "qHTS Assay for Inhibitors and Substrates of Cytochrome P450 3A4 (AID 884)", "conditions": "recombinant CYP3A4, Luciferin-PPXE luminescence; series mostly up to 57.1 µM", "procedure,_shortened": "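Luminescent readout of luciferin produced by CYP3A4 (20 nM) dealkylation of Luciferin-PPXE, 25 uM (its KM). NADPH-driven reaction ran 60 min at RT after 10 min compound preincubation; data scaled to 57 uM ketoconazole as 100% inhibition.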"}, "[12]": {"target": "Cytochrome P450 2C9 (Homo sapiens) (UniProt P11712)", "sequence (P11712 whole entry, looked up)": "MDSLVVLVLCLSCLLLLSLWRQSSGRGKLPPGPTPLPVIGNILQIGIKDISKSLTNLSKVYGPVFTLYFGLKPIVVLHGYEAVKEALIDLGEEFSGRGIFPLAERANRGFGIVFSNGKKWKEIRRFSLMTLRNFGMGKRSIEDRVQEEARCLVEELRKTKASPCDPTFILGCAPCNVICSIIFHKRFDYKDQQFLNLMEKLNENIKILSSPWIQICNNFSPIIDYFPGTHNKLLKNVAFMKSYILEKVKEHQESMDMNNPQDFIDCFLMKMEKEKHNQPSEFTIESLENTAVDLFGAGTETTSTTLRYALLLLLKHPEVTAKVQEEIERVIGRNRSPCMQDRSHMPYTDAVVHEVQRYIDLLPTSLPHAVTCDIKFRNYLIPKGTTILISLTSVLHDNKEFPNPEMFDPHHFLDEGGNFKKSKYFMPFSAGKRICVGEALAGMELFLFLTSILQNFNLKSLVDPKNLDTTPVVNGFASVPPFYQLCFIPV", "experiment": "qHTS for inhibitors of CYP2C9 against the NCATS DSHEA and TCM libraries (AID 1919973)", "conditions": "recombinant CYP2C9 enzyme activity, luminescence; series mostly up to 34.1 µM", "procedure,_shortened": "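Substances were tested against enzyme with a pro-luciferin substrate; minus-enzyme wells served as background. After NADPH-initiated oxidation (30-45 min, RT), light was generated with P450-Glo reagent.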"}}, "note": "Several values for one entry are separate records, joined by “and”; a condition that tells them apart may be missing. Equal entries are not always repeated. Inconclusive results are not listed. Entries that show only a call come without a potency. Activity calls are given as the source filed them. Unless noted, calls come from the whole dose curve; as a rule, active = well fitted curve in the direction sought with a large enough effect; inconclusive = small, poorly fitted or top-dose-only effect, or another doubt; inactive = no such curve, though single readings can be large; an effect the other way counts as inactive or inconclusive. Throughout, for potency: potency is the fitted concentration of half-maximal effect.", "data": [{"smiles": "CC1(C)C2CCC1(C)C(O)C2", "note": "(stereo not drawn)", "values": [{"measurement": "Potency", "setting": "[1]", "value": "inactive"}]}, {"smiles": "Oc1cc(O)c2c(c1)O[C@@H](c1cc(O)c(O)c(O)c1)[C@H](O)C2", "values": [{"measurement": "outcome", "setting": "[2]", "value": "inactive"}]}, {"smiles": "C=CC(C)(CCC=C(C)C)OC(C)=O", "note": "(stereo not drawn)", "values": [{"measurement": "Potency", "setting": "[3]", "value": "inactive"}, {"measurement": "outcome", "setting": "[4]", "value": "inactive"}, {"measurement": "max response", "setting": "[5]", "value": -5.27, "unit": "%"}, {"measurement": "max response", "setting": "[6]", "value": "-7.97% (inactive)"}, {"measurement": "activation", "setting": "[7]", "value": "-1.51% (inactive)"}, {"measurement": "activation", "setting": "[8]", "value": "3.8% (inactive)"}, {"measurement": "max response", "setting": "[9]", "value": "-0.802% (inactive)"}, {"measurement": "max response", "setting": "[10]", "value": "-14.2% (inactive)"}, {"measurement": "Potency", "setting": "[1]", "value": "inactive"}]}, {"smiles": "CC1=C2[C@H](/C=C(\\C)C(=O)O)CC[C@@H](C)[C@H]2CC1", "values": [{"measurement": "Potency", "setting": "[11]", "value": "inactive"}, {"measurement": "Potency", "setting": "[3]", "value": "inactive"}, {"measurement": "outcome", "setting": "[4]", "value": "inactive"}, {"measurement": "max response", "setting": "[5]", "value": 26.2, "unit": "%"}, {"measurement": "max response", "setting": "[6]", "value": "-25.2% (inactive)"}, {"measurement": "activation", "setting": "[7]", "value": "-7.78% (inactive)"}, {"measurement": "activation", "setting": "[8]", "value": "0.0877% (inactive)"}, {"measurement": "max response", "setting": "[9]", "value": "14.9% (inactive)"}, {"measurement": "max response", "setting": "[10]", "value": "5.67% (inactive)"}, {"measurement": "Potency", "setting": "[1]", "value": "inactive"}]}, {"smiles": "O=C(O)[C@H]1O[C@@H](Oc2c(-c3ccc(O)c(O)c3)oc3cc(O)cc(O)c3c2=O)[C@H](O)[C@@H](O)[C@@H]1O", "values": [{"measurement": "Potency", "setting": "[12]", "value": "14.1 µM (active)"}, {"measurement": "Potency", "setting": "[1]", "value": "inactive"}]}, {"smiles": "CCCCCCCCCCCCCC(=O)O", "values": [{"measurement": "Potency", "setting": "[11]", "value": "inactive"}, {"measurement": "Potency", "setting": "[3]", "value": "inactive"}, {"measurement": "outcome", "setting": "[4]", "value": "inactive"}, {"measurement": "max response", "setting": "[5]", "value": "9.83% and 0.375%"}, {"measurement": "max response", "setting": "[6]", "value": "-6.83% (inactive) and -2.87% (inactive)"}, {"measurement": "activation", "setting": "[7]", "value": "-1.59% (inactive) and 5.08% (inactive)"}, {"measurement": "activation", "setting": "[8]", "value": "-0.758% (inactive) and 0.233% (inactive)"}, {"measurement": "Potency", "setting": "[9]", "value": "22.4 µM (active)"}, {"measurement": "max response", "setting": "[10]", "value": "2.25% (inactive) and -11.5% (inactive)"}]}, {"smiles": "CC(=O)O[C@H]1[C@H](O[C@H]2CC[C@]34C[C@]35CC[C@]3(C)[C@@H]([C@@]6(C)CC[C@@H](C(C)(C)O)O6)[C@@H](O)C[C@@]3(C)[C@@H]5C[C@H](O[C@@H]3O[C@H](CO)[C@@H](O)[C@H](O)[C@H]3O)[C@H]4C2(C)C)OC[C@@H](O)[C@@H]1O", "values": [{"measurement": "Potency", "setting": "[12]", "value": "inactive"}, {"measurement": "Potency", "setting": "[1]", "value": "inactive"}]}, {"smiles": "CCCCCCCC/C=C/CCCCCCCCCC(=O)O", "values": [{"measurement": "Potency", "setting": "[1]", "value": "inactive"}]}, {"smiles": "C=C(C)[C@H]1CC=C(CO)CC1", "values": [{"measurement": "outcome", "setting": "[2]", "value": "inactive"}, {"measurement": "Potency", "setting": "[1]", "value": "inactive"}]}, {"smiles": "C=C1C[C@@]23CC[C@H]4[C@@](C)(CCC[C@@]4(C)C(=O)O[C@@H]4O[C@H](CO)[C@@H](O)[C@H](O)[C@H]4O)[C@@H]2CC[C@]1(O[C@@H]1O[C@H](CO)[C@@H](O)[C@H](O[C@@H]2O[C@H](CO)[C@@H](O)[C@H](O)[C@H]2O)[C@H]1O[C@@H]1O[C@@H](C)[C@H](O)[C@@H](O)[C@H]1O)C3", "values": [{"measurement": "Potency", "setting": "[1]", "value": "inactive"}]}, {"smiles": "OCCc1ccc(O)cc1", "values": [{"measurement": "Potency", "setting": "[12]", "value": "inactive"}, {"measurement": "Potency", "setting": "[1]", "value": "inactive"}]}, {"smiles": "CC(=O)OC/C=C/c1ccccc1", "values": [{"measurement": "Potency", "setting": "[12]", "value": "inactive"}]}, {"smiles": "CCCCCC(=O)CC", "values": [{"measurement": "Potency", "setting": "[12]", "value": "inactive"}, {"measurement": "Potency", "setting": "[1]", "value": "inactive"}]}, {"smiles": "C=C1C[C@]23CC[C@H]4[C@@](C)(CCC[C@@]4(C)C(=O)O)[C@@H]2CC[C@@]1(O[C@@H]1O[C@H](CO)[C@@H](O)[C@H](O)[C@H]1O[C@@H]1O[C@H](CO)[C@@H](O)[C@H](O)[C@H]1O)C3", "values": [{"measurement": "Potency", "setting": "[12]", "value": "inactive"}, {"measurement": "Potency", "setting": "[1]", "value": "inactive"}]}, {"smiles": "CC1(C)CC[C@]2(C(=O)O)CC[C@]3(C)C(=CCC4[C@@]5(C)CC[C@@H](O)C(C)(C)C5CC[C@]43C)C2C1", "note": "(stereo partly drawn)", "values": [{"measurement": "Potency", "setting": "[1]", "value": "inactive"}]}, {"smiles": "OCC1=C[C@@H](O)[C@@H]2C=CO[C@@H](OC3O[C@H](CO)[C@@H](O)[C@H](O)[C@H]3O)[C@H]12", "note": "(stereo partly drawn)", "values": [{"measurement": "Potency", "setting": "[1]", "value": "inactive"}]}, {"smiles": "CCCCCCCC/C=C\\CCCCCCCCCCCCCC(=O)O", "values": [{"measurement": "Potency", "setting": "[1]", "value": "inactive"}]}]}
